Screening results (PubChem)
Most compounds without a hit are left out; they make up all but 9.3% or so of the library.
HCMV antiviral: blocks human cytomegalovirus replication; HFF cells, HCMV-luciferase reporter, 72 h; stronger effect = lower value; activity change, negative = inhibition, % at 57.5 µM; hit rate 4.5% among 410,000; AID 1259415; in the data active means activity change below about -60%; inconclusive means no clear call, values can overlap the other calls; inactive means above about -39%
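Steps: HFFs plated, 16 h 37C; compounds added; HCMV-luciferase added to MOI 1 PFU/cell; 72 h 37C; OneGlo reagent, 5 min room temperature; luminescence read, normalized to controls.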
FMDV antiviral: blocks foot and mouth disease virus. hit rate 1.2% among 410,000. FMDV antiviral cell-based qHTS. Potency, µM (doses to about 57.9 µM), without a hit: at the highest dose activity change, negative = inhibition, most hits filed as inhibitors; calls by dose curve; tested in HEK293T cells; further: read-out not given here; potency means the concentration at half of the fitted maximal effect; nearly all actives have a fitted effect of over 45% in size
Vaccinia Venus: inhibitors of vaccinia virus (Venus reporter); Vaccinia virus Venus reporter expression, fluorescence; Potency, µM (highest dose often 36.5 µM), inactives show at the top dose activity change, negative = inhibition, hits mostly inhibitors; hit rate 0.46% among 330,000; AID 720580; calls by dose curve; tested in A549 cells; further: potency means the concentration at half of the fitted maximal effect; nearly all actives have a fitted effect of over 30% in size
Vaccinia mCherry: vaccinia inhibition (mCherry reporter). Potency, µM (top dose mostly 36.5 µM), without a hit: at the highest dose activity change, negative = inhibition, most hits filed as inhibitors. Vaccinia virus mCherry reporter infection, fluorescence. hit rate 0.63% among 310,000; calls by dose curve; tested in A549 cells; further: potency means the concentration at half of the fitted maximal effect; nearly all actives have a fitted effect of over 35% in size
HCV inh: inhibitors of hepatitis C virus infection; AID 651820; Potency, µM (titrated, usually from 41.8 µM), without a hit: top-dose activity change, negative = inhibition, usual class: inhibitors; Huh7.5.1 HCVcc-Cre infection, luciferase reporter, 44 h; hit rate 3.4% among 340,000; further: potency means the concentration at half of the fitted maximal effect
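Infectious HCV cell culture screen: compound-treated cells (1,000/well, pre-plated 4 h) are infected with HCVcc-Cre at roughly 0.5 moi and grown 44 h. Infection is quantified by luciferase signal after 15 min substrate incubation at room temperature.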
Sm TGR inh: S. mansoni TGR enzyme inhibition; Q962Y6; purified TGR, DTNB reduction, TNB absorbance 405 nm; Potency, µM (top dose mostly 114 µM), for the others: at the highest dose activity change, negative = inhibition, hits mostly inhibitors; hit rate 3% among 360,000; further: potency means the concentration at half of the fitted maximal effect; nearly all actives have a fitted effect of over 60% in size
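First, TGR (20 nM dispensed) and NADPH were mixed with compound. Second, a 15 min room-temperature incubation followed. Third, further NADPH and then DTNB were added to start the reaction. Finally, TNB absorbance was monitored kinetically.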
* hit, by the source's call; i = inactive; u = inconclusive; x = no result given; [ ] = another dose, or the depositor's remark. Unless noted, the call rests on the fitted dose curve; in most records, active means well fitted curve in the direction sought with a large enough effect; inconclusive means small, poorly fitted or top-dose-only effect, or another doubt; inactive means no such curve, though single readings can be large; an effect the other way counts as inactive or inconclusive. On the % scale 0 is the no-effect control and ±100 the full control effect.

SMILES	HCMV antiviral	FMDV antiviral	Vaccinia Venus	Vaccinia mCherry	HCV inh	Sm TGR inh
CSc1ncccc1C(=O)Nc1cccc(S(=O)(=O)N(C)c2ccccc2)c1	-15	-22%	x	x	u	2%
COc1ccc([C@H]2CC(=O)C=C(c3cccc(CO)c3)C2)cc1OC	17	u	-10%	-6%	-21%	-6%
CC(=O)N1CCc2cc(S(=O)(=O)CCC(=O)N(C)Cc3ccco3)ccc21	u	-5%	x	x	9%	-31%
O=C(CCS(=O)(=O)c1ccc(Cl)cc1)Nc1cccc(S(=O)(=O)N2CCCCCC2)c1	-6	u	-27%	u	u	x
O=C(C1=C[C@@H](c2ccc3c(c2)OCO3)C[C@@H](OCCCCO)O1)N1CCOCC1	-21	-3%	-6%	i	23%	45µM*
COc1cc(/C=C2\CC/C(=C\c3ccc(OCCO)c(OC)c3)C2=O)ccc1OCCO	u	35µM*	4%	i	u	x
COc1cc(/C=C2\COC/C(=C\c3ccc(O)c(OC)c3)C2=O)ccc1O	-99*	18µM*	u	u	11µM*	50µM*
O=C(C1=C[C@H](c2ccc(Br)cc2)C[C@H](OCCCCO)O1)N1CCN(Cc2ccc3c(c2)OCO3)CC1	x	-29%	u	u	u	-10%
CC(O)c1nc2ccccc2n1C/C=C/c1ccccc1 (configuration not stated)	61	-22%	x	x	2%	-2%
Cc1ccc(NC(=O)C(=O)NCC(c2ccc3c(c2)OCO3)N2CCN(C)CC2)cc1C (configuration not stated)	2	0%	-6%	-15%	x	-2%
CSc1c(CC(=O)Nc2ccc(F)cc2)n(Cc2ccccc2)c2ccccc12	-62*	-22%	-23%	-14%	11%	4%
COc1ccc(Cl)cc1C(=O)Nc1ccc(NC(=O)C(C)C)cc1	u	-27%	-16%	-14%	4µM*	7%
CCc1ccc(N/C(N)=N/c2nc(CSc3ccccn3)cc(=O)[nH]2)cc1	-85*	u	1%	i	u	6%
COC(=O)C1=C(c2ccc(C(C)=O)cc2)C[C@@H]2CC[C@H]1N2C(=O)NCC1CC1	x	-13%	-10%	-26%	-10%	22µM*
COc1ccccc1C(=O)NCCC(=O)NC1CCCC(C)C1C (configuration not stated)	-15	-6%	-12%	-1%	-7%	-4%
Nc1ccc2oc(Cc3ccc(Cl)cc3)nc2c1	-2	-22%	u	u	x	14µM*
C/C(=N/NC(=O)c1cc(-c2cccc([N+](=O)[O-])c2)n[nH]1)c1cccc(O)c1	0	-18%	x	x	-1%	-2%
COc1cc(/C=C(\CC(=O)O)c2nc3ccccc3s2)cc(OC)c1O	78	11%	8%	-11%	-7%	-24%
CCOC(=O)c1cc(C#N)c(N2CCN(C(=O)c3ccccc3)CC2)nc1C(F)(F)F	-27	u	-11%	-14%	-12%	-4%
C=CCn1c(N)cc(=O)nc1SCC(=O)N1CCN(c2ccc(F)cc2)CC1	-6	x	-5%	i	11%	28µM*
O=C(Nc1nnc(-c2ccccc2)s1)c1ccccc1F	71	46%	-23%	i	16%	13%
O=C(COC(=O)/C=C/c1ccc(Cl)c(Cl)c1)NC1CC1	3	-11%	6%	-8%	4%	x
O=C(COCc1cc(-c2ccco2)on1)Nc1cc(Cl)ccc1O	-29	-19%	-17%	-1%	x	u
Nc1nc(SCc2ccc(F)cc2)ns1	-74*	35%	-12%	i	6%	5%
COc1ccc(-c2nc3ccc(Br)cn3c2Cc2ccccc2)cc1OC	-65*	-3%	-14%	i	x	x
SMILES	HCMV antiviral	FMDV antiviral	Vaccinia Venus	Vaccinia mCherry	HCV inh	Sm TGR inh
COc1ccc2ncn(-c3ccccc3)c2c1	u	10%	x	x	-31%	4%
CCNc1ncc2nc(-c3ccc(Cl)cc3)c(=O)n(Cc3cccc(OC)c3)c2n1	x	6%	x	x	x	x
C=CCn1c(=NC(=O)C2COc3ccccc3O2)sc2cc(S(N)(=O)=O)ccc21 (configuration not stated)	24	32µM*	-26%	-19%	0%	-29%
O=C(CSc1ccc(-c2ccco2)nn1)N1CCCCC1	-5	42%	-10%	i	10%	u
COc1ccc(NC(=O)c2cc3ccccc3cc2OC)cc1	174	14%	u	-23%	8.9µM*	11%
Cc1ccc(C)c(C2NC(=O)c3ccccc3N2)c1 (configuration not stated)	-68*	2%	u	u	-6%	0%
CCC1(c2ccc(Cl)cc2)NC(=O)N(Cc2ccc(C(=O)OC)cc2)C1=O (configuration not stated)	u	u	-7%	i	10µM*	-1%
COC(=O)C1=C(c2ccc(C(C)=O)cc2)C[C@@H]2CC[C@H]1N2C(=O)NC1CCCCC1	10	-5%	-8%	-14%	10%	u
COC(=O)C1=C(c2ccc(C(C)=O)cc2)C[C@@H]2CC[C@H]1N2C(=O)NCCO	-16	15%	-5%	i	-9%	0%
Cc1cc(O)c(C(C)C)cc1NC(=O)Nc1cc(Cl)ccc1Cl	-17	7%	2%	u	-16%	x
CONC(=O)c1ccc(-c2cccc3nccn23)cc1	14	-1%	3%	i	x	x
Cc1ccccc1OCCn1cc(C(=O)O)c2ccccc21	7	9%	-17%	-6%	-8%	1%
COc1ccc(-n2nc3c(N4CCC(C(=O)NCC(C)c5ccccc5)CC4)nnc(C)c3c2C)cc1 (configuration not stated)	u	-24%	u	u	11µM*	-13%
NS(=O)(=O)c1ccc(NC(=S)Nc2ccn(Cc3cccc4ccccc34)n2)cc1	-79*	u	-30%	-26%	10µM*	-12%
CCOC(=O)C1CCCN(C(=O)COc2ccc(C(=O)c3ccc(F)cc3)cc2)C1 (configuration not stated)	-27	u	x	x	13µM*	x
CC(C)CN1C(=O)/C(=C/c2ccco2)NC1=S	-39	15%	17%	-4%	-23%	32µM*
O=C(NNc1cc(Br)c(O)c(Br)c1)c1ccccc1	u	-21%	-10%	u	23%	18µM*
CCOC(=O)C1(CC)NC(c2ccco2)C2C(=O)N(c3ccc(C)cc3)C(=O)C21 (configuration not stated)	43	10%	-10%	-4%	-12%	45µM*
COC(=O)c1ccc(S(=O)(=O)N2CCCN(Cc3ccc(F)cc3)CC2)n1C	-64*	u	x	x	11µM*	u
COC(=O)C1=C(c2ccc(OCc3ccccc3)cc2)C[C@@H]2CC[C@H]1N2C(=O)NCc1ccc(C(C)(C)C)cc1	-7	-23%	u	-29%	x	x
CCn1c(CN2CCC(C)CC2)nc2cc(NC(=O)COc3ccc([N+](=O)[O-])cc3)ccc21	-11	0%	u	i	x	1%
O=C(CSc1ccccc1)N1CCCC(N2CCN(c3cccc(Cl)c3)CC2)C1 (configuration not stated)	-26	x	x	x	x	x
O=C(Cc1ccc(NC(=O)N2CCSc3ncccc32)cc1)NCc1cccc(Cl)c1	u	-15%	-13%	-11%	x	-7%
